Data on 36 targets can be found in the supplement of paper PMC10849652.

Targets with a hit are over-represented here; the source holds about 7,900 in all. About 0.6% of all pairs of compound and target were hits.

Chain of UniProt Q96AX1 (Q96AX1 whole entry, looked up): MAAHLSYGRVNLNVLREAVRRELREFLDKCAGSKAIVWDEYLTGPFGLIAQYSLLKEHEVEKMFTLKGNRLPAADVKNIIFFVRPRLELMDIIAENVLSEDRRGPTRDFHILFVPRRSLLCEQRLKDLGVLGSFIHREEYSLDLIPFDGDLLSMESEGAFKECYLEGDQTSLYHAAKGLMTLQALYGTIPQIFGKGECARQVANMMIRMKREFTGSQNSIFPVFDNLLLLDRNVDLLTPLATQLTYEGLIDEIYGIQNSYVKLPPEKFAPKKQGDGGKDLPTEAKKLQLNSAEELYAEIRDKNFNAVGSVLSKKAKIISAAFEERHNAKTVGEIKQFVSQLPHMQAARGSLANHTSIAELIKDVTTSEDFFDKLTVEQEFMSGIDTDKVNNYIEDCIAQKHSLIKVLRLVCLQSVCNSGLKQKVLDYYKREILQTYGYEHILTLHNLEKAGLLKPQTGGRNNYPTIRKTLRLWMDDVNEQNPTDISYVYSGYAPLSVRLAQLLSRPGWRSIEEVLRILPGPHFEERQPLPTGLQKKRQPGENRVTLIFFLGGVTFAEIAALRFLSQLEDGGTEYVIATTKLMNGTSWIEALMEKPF
Chain of UniProt Q5U3C3 (Q5U3C3 whole entry, looked up): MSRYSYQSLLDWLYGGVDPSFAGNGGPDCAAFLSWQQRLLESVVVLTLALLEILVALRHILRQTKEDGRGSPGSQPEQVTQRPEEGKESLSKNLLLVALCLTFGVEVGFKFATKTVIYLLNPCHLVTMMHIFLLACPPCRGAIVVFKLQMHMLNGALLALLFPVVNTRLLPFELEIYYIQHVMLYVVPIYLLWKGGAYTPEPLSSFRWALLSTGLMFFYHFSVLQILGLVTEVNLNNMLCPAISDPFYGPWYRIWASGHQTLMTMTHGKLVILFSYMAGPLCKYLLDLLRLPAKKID
Chain of UniProt Q7Z392 (Q7Z392 whole entry, looked up): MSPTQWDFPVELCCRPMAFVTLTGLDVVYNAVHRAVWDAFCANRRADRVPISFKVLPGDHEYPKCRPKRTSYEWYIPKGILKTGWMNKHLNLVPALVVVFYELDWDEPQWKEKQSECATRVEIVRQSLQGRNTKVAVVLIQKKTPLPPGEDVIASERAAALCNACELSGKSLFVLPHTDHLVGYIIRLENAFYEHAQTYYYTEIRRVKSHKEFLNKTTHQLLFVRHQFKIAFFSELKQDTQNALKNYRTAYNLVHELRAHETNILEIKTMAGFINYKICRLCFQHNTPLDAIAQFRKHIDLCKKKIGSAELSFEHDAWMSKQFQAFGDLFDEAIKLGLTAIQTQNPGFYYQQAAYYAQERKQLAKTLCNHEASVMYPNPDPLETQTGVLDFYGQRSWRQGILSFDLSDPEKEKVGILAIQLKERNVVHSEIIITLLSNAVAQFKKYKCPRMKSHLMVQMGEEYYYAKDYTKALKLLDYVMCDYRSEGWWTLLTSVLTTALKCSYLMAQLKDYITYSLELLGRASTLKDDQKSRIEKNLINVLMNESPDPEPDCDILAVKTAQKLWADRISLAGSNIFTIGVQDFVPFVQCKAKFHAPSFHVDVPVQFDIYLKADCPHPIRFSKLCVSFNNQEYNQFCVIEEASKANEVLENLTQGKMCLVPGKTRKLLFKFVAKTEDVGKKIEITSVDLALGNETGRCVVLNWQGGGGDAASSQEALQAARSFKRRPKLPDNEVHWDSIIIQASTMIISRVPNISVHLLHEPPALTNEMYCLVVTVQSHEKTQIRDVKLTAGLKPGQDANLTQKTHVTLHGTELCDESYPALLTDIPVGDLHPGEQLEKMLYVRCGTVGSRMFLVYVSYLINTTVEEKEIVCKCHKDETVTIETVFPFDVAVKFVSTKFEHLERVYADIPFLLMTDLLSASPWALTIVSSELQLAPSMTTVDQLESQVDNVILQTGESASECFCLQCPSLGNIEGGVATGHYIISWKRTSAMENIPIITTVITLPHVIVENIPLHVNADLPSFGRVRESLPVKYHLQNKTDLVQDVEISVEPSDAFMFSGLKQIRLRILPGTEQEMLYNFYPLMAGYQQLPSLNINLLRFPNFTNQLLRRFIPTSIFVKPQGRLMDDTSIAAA
Chain of UniProt Q9Y5K5 (Q9Y5K5 whole entry, looked up): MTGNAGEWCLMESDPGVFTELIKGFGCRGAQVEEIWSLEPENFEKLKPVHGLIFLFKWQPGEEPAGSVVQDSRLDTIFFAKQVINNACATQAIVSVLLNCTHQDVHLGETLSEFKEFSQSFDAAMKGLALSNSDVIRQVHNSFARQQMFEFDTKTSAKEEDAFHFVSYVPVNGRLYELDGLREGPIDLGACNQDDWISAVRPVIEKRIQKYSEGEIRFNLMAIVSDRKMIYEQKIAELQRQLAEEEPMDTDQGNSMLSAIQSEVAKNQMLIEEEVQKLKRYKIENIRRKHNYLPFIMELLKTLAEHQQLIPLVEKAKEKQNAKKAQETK
Chain of UniProt Q15642 (Q15642 whole entry, looked up): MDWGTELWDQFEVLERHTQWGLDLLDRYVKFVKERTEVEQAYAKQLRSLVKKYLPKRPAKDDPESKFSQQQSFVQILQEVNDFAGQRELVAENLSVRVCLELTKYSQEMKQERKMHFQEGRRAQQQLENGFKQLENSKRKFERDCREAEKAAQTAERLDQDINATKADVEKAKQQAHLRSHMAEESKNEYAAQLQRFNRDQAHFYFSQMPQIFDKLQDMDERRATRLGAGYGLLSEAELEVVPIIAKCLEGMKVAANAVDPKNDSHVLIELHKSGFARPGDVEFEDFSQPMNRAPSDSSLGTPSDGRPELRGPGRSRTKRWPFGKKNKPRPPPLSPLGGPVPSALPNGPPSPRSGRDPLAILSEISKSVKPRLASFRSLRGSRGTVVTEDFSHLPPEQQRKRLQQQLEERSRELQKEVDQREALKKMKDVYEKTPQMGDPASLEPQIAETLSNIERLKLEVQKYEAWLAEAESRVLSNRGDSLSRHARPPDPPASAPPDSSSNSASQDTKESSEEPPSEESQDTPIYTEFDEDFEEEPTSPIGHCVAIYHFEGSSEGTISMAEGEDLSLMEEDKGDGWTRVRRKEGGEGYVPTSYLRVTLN
Chain of UniProt A3KMH1 (A3KMH1 whole entry, looked up): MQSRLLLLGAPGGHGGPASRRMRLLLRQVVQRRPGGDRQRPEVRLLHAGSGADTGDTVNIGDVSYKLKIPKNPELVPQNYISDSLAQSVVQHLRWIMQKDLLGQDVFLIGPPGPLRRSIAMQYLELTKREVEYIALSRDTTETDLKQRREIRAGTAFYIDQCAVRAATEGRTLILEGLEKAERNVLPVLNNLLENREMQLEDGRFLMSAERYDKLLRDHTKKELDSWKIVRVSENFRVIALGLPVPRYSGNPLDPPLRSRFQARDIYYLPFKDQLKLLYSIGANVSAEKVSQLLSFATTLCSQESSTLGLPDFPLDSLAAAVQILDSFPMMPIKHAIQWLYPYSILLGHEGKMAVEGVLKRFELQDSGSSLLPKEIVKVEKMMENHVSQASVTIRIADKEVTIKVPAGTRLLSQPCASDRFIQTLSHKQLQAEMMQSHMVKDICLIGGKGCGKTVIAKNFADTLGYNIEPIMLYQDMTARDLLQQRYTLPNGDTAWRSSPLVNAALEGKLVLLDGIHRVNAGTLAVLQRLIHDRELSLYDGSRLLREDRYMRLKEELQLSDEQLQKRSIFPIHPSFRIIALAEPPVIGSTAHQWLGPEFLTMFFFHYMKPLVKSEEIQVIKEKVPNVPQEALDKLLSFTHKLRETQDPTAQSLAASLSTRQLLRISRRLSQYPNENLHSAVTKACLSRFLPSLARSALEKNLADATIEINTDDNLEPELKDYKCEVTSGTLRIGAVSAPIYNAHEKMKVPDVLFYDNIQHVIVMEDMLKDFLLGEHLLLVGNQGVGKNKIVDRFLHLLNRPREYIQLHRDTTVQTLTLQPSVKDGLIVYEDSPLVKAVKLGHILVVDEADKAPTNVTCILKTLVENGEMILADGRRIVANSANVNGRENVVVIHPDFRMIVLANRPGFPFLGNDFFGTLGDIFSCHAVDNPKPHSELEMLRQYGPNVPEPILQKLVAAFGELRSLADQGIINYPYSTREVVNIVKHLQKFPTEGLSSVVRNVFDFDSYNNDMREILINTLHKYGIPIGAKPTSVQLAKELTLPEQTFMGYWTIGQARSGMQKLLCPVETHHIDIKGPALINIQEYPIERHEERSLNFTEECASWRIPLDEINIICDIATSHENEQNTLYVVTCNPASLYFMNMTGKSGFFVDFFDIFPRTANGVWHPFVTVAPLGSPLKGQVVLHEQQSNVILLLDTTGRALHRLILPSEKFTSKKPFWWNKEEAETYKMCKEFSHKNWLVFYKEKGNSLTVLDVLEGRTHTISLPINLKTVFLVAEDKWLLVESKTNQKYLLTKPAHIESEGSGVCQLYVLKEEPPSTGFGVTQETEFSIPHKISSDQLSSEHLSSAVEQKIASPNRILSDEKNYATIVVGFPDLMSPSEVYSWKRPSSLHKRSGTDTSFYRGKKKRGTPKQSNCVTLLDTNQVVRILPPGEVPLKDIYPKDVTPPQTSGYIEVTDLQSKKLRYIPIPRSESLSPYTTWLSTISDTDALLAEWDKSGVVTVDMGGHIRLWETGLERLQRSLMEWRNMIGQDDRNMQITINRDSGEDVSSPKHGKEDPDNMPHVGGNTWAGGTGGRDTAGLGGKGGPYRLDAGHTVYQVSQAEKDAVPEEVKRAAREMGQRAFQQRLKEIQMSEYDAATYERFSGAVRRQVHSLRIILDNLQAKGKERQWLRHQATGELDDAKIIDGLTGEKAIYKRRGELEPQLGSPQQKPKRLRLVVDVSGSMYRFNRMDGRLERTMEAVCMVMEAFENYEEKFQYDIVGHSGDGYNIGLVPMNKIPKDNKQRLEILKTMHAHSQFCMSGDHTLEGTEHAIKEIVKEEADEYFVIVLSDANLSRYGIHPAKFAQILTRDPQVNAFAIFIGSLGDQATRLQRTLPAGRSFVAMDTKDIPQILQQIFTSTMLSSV
Chain of UniProt Q9P0T7 (Q9P0T7 whole entry, looked up): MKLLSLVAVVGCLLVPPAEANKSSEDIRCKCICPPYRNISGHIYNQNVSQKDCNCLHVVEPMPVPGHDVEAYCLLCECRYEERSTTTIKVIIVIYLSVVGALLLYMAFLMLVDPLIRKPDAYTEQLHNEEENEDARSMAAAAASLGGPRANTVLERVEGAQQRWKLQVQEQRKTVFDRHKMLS

Compound in the first test: COc1cc(Nc2ncc3c(n2)-c2ccc(Cl)cc2C(c2c(F)cccc2OC)=NC3)ccc1C(=O)O [alisertib]
Nature of the test: log2 fold change, soluble protein after heating vs DMSO (PISA); higher = thermal stabilisation; K562 cells, 10 uM, 30 min; active = over 0.2 and 3.5 SD of the protein, either way, in both replicates (recomputed). The gist of the method:
(§1)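 K562 cells at 2×10^6 cells/mL were exposed to 10 μM compound for 30 min, then aliquots were heated for 3 min across 48°C-58°C, pooled, and extracted in PBS containing 0.5% NP-40 at 4°C. The supernatant after 21,000xg for 90 min was taken as soluble protein and measured by TMTpro 16plex LC-MS/MS with channel sums equalised. Thermal stability is reported relative to control samples, with values from duplicates. Fold changes are given on a log2 scale.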
With VPS18 (UniProt Q9P253), the log2 fold change is -0.102 (inactive).
TRAPPC11 (UniProt Q7Z392): the log2 fold change was -0.052 (inactive).
On the same count and under the same terms, for VDAC1 (UniProt P21796) the value was -0.033 (inactive); for TNPO1 (UniProt Q92973), -0.074 (inactive).
Regarding UGDH (UniProt O60701), the log2 fold change was 0.067 (inactive).
As to UCHL5 (UniProt Q9Y5K5), the log2 fold change is -0.048 (inactive).
TP53BP1 isoform 2 (UniProt Q12888): the log2 fold change is 0.046 (inactive).
For the target VRK1 (UniProt Q99986), the log2 fold change is 0.06 (inactive).
Take WEE1 (UniProt P30291): the log2 fold change was -0.322 (inactive).
Same read-out and setting: as for VTI1A (UniProt Q96AJ9), the figure is -0.039 (inactive).
On to WASHC2A (UniProt Q641Q2), for which the log2 fold change was -0.065 (inactive).
As for TMEM9 (UniProt Q9P0T7), the log2 fold change was -0.081 (inactive).
Consider VPS33A (UniProt Q96AX1), for which the log2 fold change is -0.037 (inactive).
As to TMEM70 (UniProt Q9BUB7), the log2 fold change is 0.126 (inactive).
As to XRCC5 (UniProt P13010), the log2 fold change was 0.061 (inactive).
Same read-out and setting: as for TRAPPC3 (UniProt O43617), the figure is -0.055 (inactive); as for TNPO3 (UniProt Q9Y5L0), -0.064 (inactive); as for TPM2 (UniProt P07951), -0.058 (inactive).
In the case of UBE4B isoform 4 (UniProt O95155), the log2 fold change is -0.035 (inactive).
Regarding USP14 (UniProt P54578), the log2 fold change is -0.057 (inactive).
Consider VPS50 (UniProt Q96JG6), for which the log2 fold change was 0.019 (inactive).
On to TMEM87B (UniProt Q96K49), for which the log2 fold change is -0.133 (inactive).
For the target TMEM263 (UniProt Q8WUH6), the log2 fold change was -0.043 (inactive).
As to TYW1 (UniProt Q9NV66), the log2 fold change was 0 (inactive).
Consider VPS33B (UniProt Q9H267), for which the log2 fold change was -0.116 (inactive).
Regarding TMEM164 (UniProt Q5U3C3), the log2 fold change is 0.211 (inactive).
In the case of WASH2P (UniProt Q6VEQ5), the log2 fold change is -0.027 (inactive).
TOMM5 isoform 2 (UniProt Q8N4H5): the log2 fold change was -0.141 (inactive).
Turning to TRIP10 isoform 2 (UniProt Q15642), the log2 fold change is -0.029 (inactive).
Turning to TMEM106B (UniProt Q9NUM4), the log2 fold change was -0.012 (inactive).
The same measure, in the same setting: for TMTC3 (UniProt Q6ZXV5) the value was 0.105 (inactive).
Regarding USP24 (UniProt Q9UPU5), the log2 fold change was -0.008 (inactive).
On to VWA8 (UniProt A3KMH1), for which the log2 fold change was -0.037 (inactive).
As for UBLCP1 (UniProt Q8WVY7), the log2 fold change was 0.028 (inactive).
With VARS2, A0A0G2JL52, the log2 fold change was -0.01 (inactive).
In the case of TRMT10A (UniProt Q8TBZ6), the log2 fold change is 0.048 (inactive).

Compound in the next test: COc1cc2nc(-c3cc(F)ccc3O)nc(N[C@@H]3CNC[C@H]3C(C)(C)O)c2cc1OC
The test is described as above. The gist of the method:
as §1
Consider VPS18 (UniProt Q9P253), for which the log2 fold change is -0.017 (inactive).
Take TRAPPC11 (UniProt Q7Z392): the log2 fold change is -0.03 (inactive).
For the target VDAC1 (UniProt P21796), the log2 fold change is -0.023 (inactive).
As for TNPO1 (UniProt Q92973), the log2 fold change is -0.156 (inactive).
For UGDH (UniProt O60701), the log2 fold change was 0.04 (inactive).
Still for that read-out and setting: for UCHL5 (UniProt Q9Y5K5) the value was 0.04 (inactive).
Still for that read-out and setting: as for TP53BP1 isoform 2 (UniProt Q12888), the figure is -0.089 (inactive); as for VRK1 (UniProt Q99986), 0.316 (inactive); as for WEE1 (UniProt P30291), 0.039 (inactive).
As for VTI1A (UniProt Q96AJ9), the log2 fold change is -0.003 (inactive).
Take WASHC2A (UniProt Q641Q2): the log2 fold change was -0.011 (inactive).
For the target TMEM9 (UniProt Q9P0T7), the log2 fold change is -0.178 (inactive).
Regarding VPS33A (UniProt Q96AX1), the log2 fold change was 0.014 (inactive).
As for TMEM70 (UniProt Q9BUB7), the log2 fold change is -0.118 (inactive).
Still for that read-out and setting: for XRCC5 (UniProt P13010) the value was -0.232 (inactive).
The same measure, in the same setting: for TRAPPC3 (UniProt O43617) the value was 0.012 (inactive).
On to TNPO3 (UniProt Q9Y5L0), for which the log2 fold change was -0.035 (inactive).
As for TPM2 (UniProt P07951), the log2 fold change is -0.055 (inactive).
UBE4B isoform 4 (UniProt O95155): the log2 fold change was 0.021 (inactive).
Consider USP14 (UniProt P54578), for which the log2 fold change is -0.008 (inactive).
Regarding VPS50 (UniProt Q96JG6), the log2 fold change was 0.012 (inactive).
As for TMEM87B (UniProt Q96K49), the log2 fold change was -0.002 (inactive).
With TMEM263 (UniProt Q8WUH6), the log2 fold change is -0.789 (active).
Consider TYW1 (UniProt Q9NV66), for which the log2 fold change is 0.095 (inactive).
On the same count and under the same terms, for VPS33B (UniProt Q9H267) the value was -0.046 (inactive).
Same read-out and setting: for TMEM164 (UniProt Q5U3C3) the value was 0.098 (inactive).
Take WASH2P (UniProt Q6VEQ5): the log2 fold change is 0.067 (inactive).
On the same count and under the same terms, as for TOMM5 isoform 2 (UniProt Q8N4H5), the figure is -0.021 (inactive); as for TRIP10 isoform 2 (UniProt Q15642), 0.109 (inactive); as for TMEM106B (UniProt Q9NUM4), -0.027 (inactive).
For the target TMTC3 (UniProt Q6ZXV5), the log2 fold change is -0.085 (inactive).
The same measure, in the same setting: for USP24 (UniProt Q9UPU5) the value was 0.116 (inactive); for VWA8 (UniProt A3KMH1), 0.006 (inactive).
As to UBLCP1 (UniProt Q8WVY7), the log2 fold change is 0.181 (inactive).
Turning to VARS2, A0A0G2JL52, the log2 fold change is -0.017 (inactive).
Turning to TRMT10A (UniProt Q8TBZ6), the log2 fold change was -0.006 (inactive).
